HCV inhibitor = inhibitors of hepatitis C virus infection; 3.4% of 340,000 active; Huh7.5.1 HCVcc-Cre infection, luciferase reporter, 44 h; Potency, µM (series often up to 41.8 µM), hits mostly inhibitors; AID 651820
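Antiviral activity was scored by luciferase reporter output from cells infected with HCVcc-Cre (~0.5 moi) in presence of compound, 44 h infection period, cells seeded 1,000/well 4 h prior.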
MARV entry inh = blocks Marburg virus binding to or entry into cells | Marburg virus pseudotyped entry inhibition, cell reporter | Potency, µM (doses to about 37.8 µM), usual class: inhibitors | 1.8% of 300,000 active; calls by dose curve; tested in HEK293 cells
Lassa entry inh = Lassa virus entry inhibition. AID 540256. Potency, µM (titrated, usually from 37.9 µM), actives largely listed as inhibitors. 1.2% of 300,000 active. Lassa virus pseudotype entry inhibition, cell reporter; calls by dose curve; tested in HEK293 cells; further: nearly all actives have a fitted effect of over 50% in size
HCMV inh = blocks human cytomegalovirus replication. HFF cells, HCMV-luciferase reporter, 72 h; stronger effect = lower value. activity change, negative = inhibition, % at 57.5 µM. 4.5% of 410,000 active. AID 1259415; in the data active means activity change below about -60%; inconclusive means no clear call, values can overlap the other calls; inactive means above about -39%
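Compounds were evaluated in HFFs infected with an HCMV luciferase reporter virus (MOI 1 PFU/cell). Luciferase in lysates collected 72 h post infection served as the replication measure.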
FMDV antiviral = blocks foot and mouth disease virus | Potency, µM (series often up to 57.9 µM), most hits filed as inhibitors | 1.2% of 410,000 active | AID 1159524 | FMDV antiviral cell-based qHTS; calls by dose curve; tested in HEK293T cells; further: read-out not given here; nearly all actives have a fitted effect of over 45% in size
FBPA Giardia inh = blocks Giardia fructose-bisphosphate aldolase activity. purified Giardia FBPA. Potency, µM (top dose mostly 59.6 µM), hits mostly inhibitors. 0.71% of 290,000 active; further: nearly all actives have a fitted effect of over 55% in size
Target sequence (A8B2U2 whole entry, looked up): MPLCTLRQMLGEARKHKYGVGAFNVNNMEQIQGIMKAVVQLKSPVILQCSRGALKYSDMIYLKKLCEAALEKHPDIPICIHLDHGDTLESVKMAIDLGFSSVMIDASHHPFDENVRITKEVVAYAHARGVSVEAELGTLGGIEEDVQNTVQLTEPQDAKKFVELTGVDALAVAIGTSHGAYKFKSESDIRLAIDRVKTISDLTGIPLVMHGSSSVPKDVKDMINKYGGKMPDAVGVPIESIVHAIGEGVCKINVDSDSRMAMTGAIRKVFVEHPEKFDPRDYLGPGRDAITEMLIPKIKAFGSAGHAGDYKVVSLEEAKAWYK
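40 nM FBPA preincubated 10 min at RT with compound (up to 57.5 uM final), then substrate plus GAPDH/TPI/NAD/arsenate coupling and diaphorase/resazurin added. Fluorescence read after 20 min at RT, 525/598 nm.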
Hits are given with their value; . = inactive; ? = inconclusive; / = not tested or not shown; [ ] = another dose, or the depositor's remark. Most compounds without a hit are left out; they make up all but 8.3% or so of the library. Unless noted, the call rests on the fitted dose curve; in most records, active means well fitted curve in the direction sought with a large enough effect; inconclusive means small, poorly fitted or top-dose-only effect, or another doubt; inactive means no such curve, though single readings can be large; an effect the other way counts as inactive or inconclusive.

SMILES | HCV inhibitor | MARV entry inh | Lassa entry inh | HCMV inh | FMDV antiviral | FBPA Giardia inh
CCCOc1ccccc1OCC(=O)Nc1ccc(S(=O)(=O)N2CCCC2)cc1 | 10µM | ? | . | . | . | /
CNC(=S)N/N=C(\C)c1ccc2c(c1)OCCO2 | ? | ? | . | . | . | .
COc1cc(NS(=O)(=O)c2ccc(NC(=O)c3cccc(F)c3)cc2)nc(OC)n1 | / | / | ? | . | . | /
Cc1ccc(NC(=O)Cn2cc(S(=O)(=O)N3CCN(c4ccccc4F)CC3)c3ccccc3c2=O)cc1F | / | ? | . | . | . | /
O=S(=O)(Nc1ccc(N2CCOCC2)cc1)c1ccc(F)cc1 | . | . | . | . | . | .
CC(=O)N1CCC2(CCN(Cc3cc(C(F)(F)F)cc(C(F)(F)F)c3)CC2)CC1 | / | / | / | / | . | .
CCO[C@@H]1OC(C(N)=O)=C[C@H](c2ccc3c(c2)OCO3)[C@H]1CCCO | . | / | / | -95 | . | .
CCN1C(=O)S/C(=C/c2ccc(Sc3nc4ccccc4[nH]3)o2)C1=O | ? | ? | ? | -65.3 | 15.8µM | .
O=S(=O)(Nc1ccc2c(c1)nc1n2CCN(Cc2ccccc2)C1)c1ccc(Cl)cc1 | 11µM | . | . | . | . | .
COC(=O)Cc1c(O)ccn(CCc2c[nH]c3ccc(OC)cc23)c1=O | . | . | . | -73 | . | .
Cc1ccc(OCC(=O)Nc2sc3c(c2C(N)=O)CCCC3)c(C(C)(C)C)c1 | / | / | . | . | . | /
CCNC(=O)CC1C(=O)N(C)C(=S)N1NC(=O)c1ccc(Cl)cc1 (centres undefined) | . | . | . | . | . | .
Nc1ccc2[nH]ncc2c1 | .[8.37 µM] | . | . | -61.3 | . | ?
Cc1ccc(OCCNc2cc(N3CCN(CCO)CC3)ccc2[N+](=O)[O-])cc1C | 10µM | ? | ? | . | . | .
O=C(CCc1ccccc1)NNC(=O)c1ccccc1C(=O)O | . | . | 4.6µM | . | . | .
O=C1C(Cl)=C(NCCN2CCOCC2)C(=O)c2ccccc21 | ? | ? | ? | . | . | ?
CCN(CC(=O)Nc1cc(Cl)ccc1C)C(=O)C1CCCCC1 | . | ? | . | -61.1 | . | .
CCO[C@H](c1cc(OC)cc([N+](=O)[O-])c1OC)[C@H](C)[C@@H](OC)[C@H](C)/C=C/CC(=O)OC | / | . | / | / | / | /
COc1cccc(CNCCC2=C3C=CC=CC3N=C2)c1 (centres undefined) | / | 11µM | / | / | / | /
CCCN1CCc2c(sc(NC(=O)CCS(=O)(=O)c3ccccc3)c2C(N)=O)C1 | . | . | . | -92 | . | .
Cc1occc1C(=O)NCCN1Cc2ccccc2OC(c2ccccc2F)C1 (centres undefined) | / | / | / | / | . | /
CCn1cc[n+](C)c1P(c1ccccc1)c1ccccc1 | . | / | / | -76 | ? | .
CCC(=O)Nc1ccc2c(c1)Cc1cc([N+](=O)[O-])ccc1-2 | . | . | ? | -86.2 | . | /
COC(=O)C1=C(C)N(Cc2cccc(C(F)(F)F)c2)C(=NCc2ccc(OC)cc2)NC1c1cccc(C(F)(F)F)c1 (centres undefined) | / | / | / | -99 | / | /
CCCC/C=C/[C@H](c1ccccc1)[C@H](CO)Cc1ccc([N+](=O)[O-])cc1 | / | / | / | / | / | .
SMILES | HCV inhibitor | MARV entry inh | Lassa entry inh | HCMV inh | FMDV antiviral | FBPA Giardia inh
Cc1cc(C)n(CC(=O)N2CCC(n3c(C(C)C)nc4cccnc43)CC2)n1 | / | / | / | / | . | /
CC(NC(=O)Nc1cccc([N+](=O)[O-])c1)(C(F)(F)F)C(F)(F)F | . | ? | ? | -93.3 | ? | .
O=C(c1cc(Br)c(Br)s1)N1CCN(c2ccccn2)CC1 | . | ? | . | . | . | /
CC1(C)C(=O)Nc2ccccc2N1C(=O)CSc1nc(-c2ccccc2)cs1 | ? | ? | . | -63 | 16µM | .
Cc1ccc2nc(N/N=C/c3ccccc3C#N)nc(-c3ccccc3)c2c1 | ? | 13µM | ? | ? | . | .
COc1ccc2[nH]c(C)c(CCNc3ccc(C(F)(F)F)cc3[N+](=O)[O-])c2c1 | . | 2.51µM | . | . | ? | .
Cc1noc(C)c1-c1nc(NCc2cccs2)c2ccccc2n1 | / | / | / | / | . | .
O=C1C(Cl)=C(NCCN2CCOCC2)C(=O)c2ncccc21 | / | / | / | / | 15.8µM | .
O=C(NC(Cc1c[nH]c2ccccc12)C(=O)Nc1ccc(F)c([N+](=O)[O-])c1)c1cccs1 (centres undefined) | ? | 0.79µM | 0.58µM | -87 | . | .
CCC(=O)Nc1ccccc1-c1nc2ccccc2n(C(CC)C(=O)Nc2cccc(Cl)c2)c1=O (centres undefined) | / | . | . | -108 | ? | /
CC(C)Oc1ccccc1/C=N/NC(=O)c1ccccc1Cl | . | / | / | . | . | .
Cc1ccc(C(=O)Nc2ccc(C(=O)OCc3cc(=O)n4ccsc4n3)cc2)cc1 | / | / | . | . | . | /
O=C(COc1ccccc1)NC1CC(=O)N(c2ccc3c(c2)OCCO3)C1 (centres undefined) | / | / | . | . | . | /
CCC(=O)Nc1ccc(-c2nnc3c4ccccc4c(C)nn23)cc1 | / | . | ? | . | . | /
CN(C(=O)COc1cc(=O)n(C)c2ccccc12)c1ccc(Cl)cc1 | . | / | / | . | . | .
Cc1ccc2nsnc2c1S(=O)(=O)N(Cc1ccco1)Cc1cc2cccc(C)c2[nH]c1=O | ? | . | ? | . | . | .
CC(=O)c1ccc(NC(=O)CSc2ccc3nc(-c4ccccc4)cn3n2)cc1 | / | / | ? | . | . | /
O=C(N/N=C/c1cccc2ccccc12)c1n[nH]c2c1CCCC2 | . | ? | . | . | . | .
Cc1ccc(CNC(=O)CSc2nc3ccsc3c(=O)n2Cc2ccccc2F)cc1 | / | / | . | . | . | /
COc1cc(OC)c(C(C)=O)c(O)c1C | / | / | / | / | . | .
COc1cc2c(-c3ccc4cc[nH]c4c3)c(-c3ccc(C#N)cc3)oc(=O)c2cc1OC | 11.2µM | / | / | . | . | /
Cc1cc(C)cc(N2C(=O)NC(=O)/C(=C\C=C\c3ccco3)C2=O)c1 | ? | ? | ? | -99 | 14µM | .
COc1cccc(NC(=O)Cn2c(=O)n(-c3ccccc3)c(=O)c3oc4ccccc4c32)c1 | . | ? | ? | -67.9 | . | .

High-throughput results from PubChem BioAssay.
